Screening results deposited in PubChem by several laboratories.
An excerpt weighted towards active compounds, which were near 1.2% of everything screened.
A3A deaminase: human APOBEC3A DNA deaminase inhibition | recombinant A3A, FAM/TAMRA ssDNA deamination fluorescence | inhibition, % at 20 µM | 0.41% of 330,000 active | AID 493011;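 active = at least 40% inhibition at 20 µM here, with at most 30% in a related deaminase screen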
Target sequence (P31941 whole entry, looked up): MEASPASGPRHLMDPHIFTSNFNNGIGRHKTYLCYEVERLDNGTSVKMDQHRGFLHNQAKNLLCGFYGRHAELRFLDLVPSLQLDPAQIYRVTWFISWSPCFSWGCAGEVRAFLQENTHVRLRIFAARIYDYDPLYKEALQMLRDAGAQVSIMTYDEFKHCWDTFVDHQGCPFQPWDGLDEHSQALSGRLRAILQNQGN
APOBEC3G inh: blocks human APOBEC3G single-stranded DNA deamination. Q9HC16. recombinant A3G, ssDNA deamination FAM/TAMRA fluorescence. inhibition, % at 20 µM. 0.28% of 330,000 active;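 active = inhibition of at least 40% at 20 µM, with no more than 30% in the related APOBEC3A deaminase screen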
Target sequence (Q9HC16 whole entry, looked up): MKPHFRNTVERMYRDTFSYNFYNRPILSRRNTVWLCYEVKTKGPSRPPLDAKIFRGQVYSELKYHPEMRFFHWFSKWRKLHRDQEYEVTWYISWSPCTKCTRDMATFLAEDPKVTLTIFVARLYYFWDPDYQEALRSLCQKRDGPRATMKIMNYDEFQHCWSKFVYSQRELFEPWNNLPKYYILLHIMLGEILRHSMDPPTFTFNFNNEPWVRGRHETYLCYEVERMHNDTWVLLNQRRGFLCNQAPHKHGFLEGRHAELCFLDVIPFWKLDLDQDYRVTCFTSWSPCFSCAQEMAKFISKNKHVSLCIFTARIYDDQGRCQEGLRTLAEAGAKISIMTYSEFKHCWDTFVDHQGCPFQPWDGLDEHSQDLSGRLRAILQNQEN
NALP1 yeast inh: NALP1 inhibition; AID 2071; S. cerevisiae NALP1/ASC/caspase-1 growth, X-gal OD620, 72 h; inhibition, % at 10 µM; 0.61% of 280,000 active; in the data active = inhibition mostly above about 24%, no sharp cut-off; inactive = mostly below about 32%
PolyA inhibitor: blocks polyadenylation in yeast reporter cells; AID 1875; activity score, % at 12 µM; S. cerevisiae SKY197-pL101 polyadenylation reporter, beta-gal luminescence; efflux-impaired pdr1/pdr3 knockout yeast; score 100 = 6 SD above DMSO; 0.02% of 300,000 active;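 active = lowest replicate activity score at least 50, where 100 means six control SD above control mean; inconclusive = lowest score under 50 but half or more replicates reach 50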;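 also: yeast exposed to compound for 9 h at 30 °C; higher score means more reporter readthrough which indicates perturbed polyadenylation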
A3A conf: APOBEC3A (human) deaminase inhibition, confirmed; shares compounds with A3A deaminase; recombinant A3A, ssDNA deaminase UDG fluorescence assay; inhibition, % at 20 µM; 63% of 1,400 active;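 active = inhibition reaching a set limit, 80% of the first screen's cutoff, at 20 µM in any replicate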
UDG ctr A3A: inhibits UDG, flagging false APOBEC3A inhibitors. AID 504714. 1,000 tested, under 10 active. inhibition, % at 20 µM. shares compounds with A3A deaminase. UDG counterscreen, FAM/TAMRA uracil oligo fluorescence; call rule not given here
Numbers stand for hits; 0 = inactive; ? = inconclusive; - = no result given.

SMILES | A3A deaminase | APOBEC3G inh | NALP1 yeast inh | PolyA inhibitor | others
CC(C)(C)C1CCC(OC(=O)C[N+]2(C)CCCC2)CC1 (stereo not given) | 47 | 0 | 0 | 0 | A3A conf=79;UDG ctr A3A=0
O=S(=O)(c1ccc2c(c1)C(O)c1ccccc1CC2)C(F)(F)F (stereo not given) | 0 | 0 | - | -
Cc1ccc(OCC(=O)N(C)C2CCCCC2)c([N+](=O)[O-])n1 | 0 | 0 | - | -
CCn1c(SCC(=O)O)nc2sc3c(c2c1=O)CCC3 | 54 | 0 | 0 | 0 | A3A conf=48;UDG ctr A3A=0
COc1ccc(NC(=O)/C=C/c2cccc(Br)c2)cn1 | 41 | 0 | 0 | 0 | A3A conf=15;UDG ctr A3A=0
CCCn1c(N)c(N2CCCCC2)c(=O)n(CC(=O)Nc2ccccc2C)c1=O | 0 | 0 | 37 | 0
CC(C)[C@H](NC(=O)Cc1ccccc1)C(=O)OCc1cc(=O)n2c(n1)sc1ccccc12 | 43 | 0 | 0 | 0 | A3A conf=0
CCOC(=O)CN1C(=O)S/C(=C\c2ccc(-c3ccc(C(=O)O)c(Cl)c3)o2)C1=O | 58 | 0 | 0 | 0 | A3A conf=40;UDG ctr A3A=0
CC(C)CC1CCCCC1OC(=O)C[N+]1(C)CCCCC1 (stereo not given) | 81 | 0 | 0 | 0 | A3A conf=75;UDG ctr A3A=0
CC(=O)NNS(=O)(=O)c1ccccc1[N+](=O)[O-] | 47 | 0 | 0 | 0 | A3A conf=0;UDG ctr A3A=0
Cc1noc(C)c1NC(=O)Nc1cccc2c1O[C@@H](CN(C)C(=O)Nc1ccc3c(c1)OCO3)[C@@H](C)CN([C@H](C)CO)C2=O | 0 | 0 | - | -
CCN1CCN(S(=O)(=O)c2ccc(Cl)c(C(=O)Nc3cc(Cl)ccc3N3CCOCC3)c2)CC1 | 54 | 0 | 0 | 0 | A3A conf=58;UDG ctr A3A=0
COc1ccc(N2CCN(C(=O)c3ccc(NC(=O)C4=CSCCO4)cc3)CC2)cc1 | 0 | 0 | 0 | 0
CCOC(=O)C(=O)NNc1ccc(C)cc1 | 0 | 0 | 0 | 0
COc1ccc(-c2csc(N(CCCN(C)C)C(=O)c3ccccc3F)n2)cc1 | 48 | 0 | 0 | 0 | A3A conf=0;UDG ctr A3A=0
CN(Cc1c(F)cccc1Cl)C(=O)c1ccc(NC(=O)CC2SC(N3CCCCC3)=NC2=O)cc1 (stereo not given) | 0 | 0 | - | -
CCCCN(CC)CCNc1c(N2CCN(C(=O)OCC)CC2)c(=O)c1=O | 0 | 0 | 0 | 0
O=C(NCc1ccccc1)c1ccc(Oc2ccc(C(=O)NCc3ccccc3)cc2)cc1 | 0 | 0 | 0 | 0
O=C(Nc1ccccc1)Nc1nnc(-c2ccccc2)o1 | 0 | 0 | 25 | 0
O=C(CN1C(=O)COc2ccccc21)NCCCN1CCN(c2ccccc2F)CC1 | 0 | 0 | 0 | 0
C[N+]1(CCCCCCC(=O)/C=N/O)CCCCCC1 | 42 | 0 | 0 | 0 | A3A conf=61;UDG ctr A3A=0
C[N+]1(CC(=O)OCCCC2CCCCC2)CCCC1 | 69 | 0 | 0 | 0 | A3A conf=76;UDG ctr A3A=0
CC(=C/C(=O)O)/C=C/c1ccc([N+](=O)[O-])cc1 | - | - | 0 | -
COc1ccc(N(C)S(=O)(=O)c2ccc3c(c2)NC(=O)CC(=O)N3)c(OC)c1 | 0 | 0 | 0 | 0
Cc1cccc(C)c1OCC(=O)Nc1ccc2c(c1)C(=O)NC2=O | 0 | 0 | 0 | 0
SMILES | A3A deaminase | APOBEC3G inh | NALP1 yeast inh | PolyA inhibitor | others
CCN(Cc1nc2cc(Cl)ccc2c(=O)[nH]1)C(=O)c1cc(C2CC2)nn1-c1ccccc1 | 0 | 0 | - | -
Cc1ccc2c(CC(=O)OCc3cc(=O)n4c(n3)sc3ccccc34)coc2c1 | 44 | 0 | 0 | 0 | A3A conf=0
Cc1noc(C)c1CSCC(=O)Nc1nc2ccc(S(C)(=O)=O)cc2s1 | 44 | 0 | - | 0 | A3A conf=0
O=C(Cc1ccc(NC2=NC3CS(=O)(=O)CC3S2)cc1)NCCc1ccccc1 (stereo not given) | 0 | 0 | 0 | 0
COc1ccc2nc(NC(=O)CSCc3c(C)noc3C)sc2c1 | 0 | 0 | - | 0
Cc1c(C)n(Cc2ccccc2)c2ccc(C(=O)OCCN(C)C)cc12 | 0 | 0 | 0 | 0
CN(C)c1ccc(CC2C(=O)Nc3ccccc32)cc1 (stereo not given) | 0 | 45 | 0 | 0
Cc1cccc(NC(=O)CSc2nnc(-c3cc(C)n(-c4ccccc4)c3C)o2)c1C | 0 | 0 | 0 | 0
CCC(C)(C)C1CCC2(CC1)NC(=O)N(CC(=O)NCCc1c[nH]c3ccccc13)C2=O (stereo not given) | 0 | 0 | - | -
Cc1[nH]n(-c2ccccc2)c(=O)c1C(c1ccc(C(=O)O)cc1)c1c(C)[nH]n(-c2ccccc2)c1=O | 0 | 0 | 0 | 0
Cc1ccc(OCC(O)CN2CCOCC2)cc1 (stereo not given) | 0 | 0 | 0 | 0
Cc1ccc(N2CCN(c3ccc(C)cc3)C2c2cccnc2)cc1 | 0 | 0 | 40 | 0
CCOc1ccccc1OCCC(=O)OCC(=O)Nc1c(C)cc(C)cc1C | 62 | 0 | - | 0 | A3A conf=0
Cc1c2cccn2cc[n+]1C | 42 | 0 | 0 | 0 | A3A conf=78;UDG ctr A3A=0
O=C(Cn1cnc2c(nnn2Cc2ccccc2F)c1=O)OCc1ccccc1 | 0 | 0 | 26 | 0
Cn1c(SCC(=O)N2CCOCC2)nnc1-c1cccc(NC(=O)c2ccccc2)c1 | 64 | 0 | 0 | 0 | A3A conf=66;UDG ctr A3A=0
O=C(Nc1nc(-c2ccccc2)cs1)Nc1ccc(F)cc1F | 0 | 0 | 0 | 0
N#Cc1ccccc1Cn1cc(/C=C/[N+](=O)[O-])c2ccccc21 | 0 | 0 | 75 | 0
CN1CCN(CCNC(=O)Cn2c(=O)c3cccn3c3ccc(F)cc32)CC1 | 0 | 0 | 0 | 0
O=c1cc(CSc2nnc(-c3cccs3)n2Cc2ccccc2)nc2sc3ccccc3n12 | 47 | 0 | 0 | 0 | A3A conf=0
Cc1ccc(S(=O)(=O)N2CCN(c3ncccn3)CC2)c(C)c1 | 0 | 0 | - | 0
COc1ccc([N+](=O)[O-])cc1CSc1ccccn1 | 52 | 0 | 0 | 0 | A3A conf=46;UDG ctr A3A=0
CCOC(=O)c1c(S(=O)(=O)NCC(=O)Nc2cc(C)ccn2)c(C)n(C)c1C | 0 | 0 | 0 | 0
CCc1nnc(NS(=O)(=O)c2ccc(NC(=O)c3cc(Cl)ccc3[N+](=O)[O-])cc2)s1 | 0 | 0 | 0 | 0
COc1ccc(-c2csc(NC(=O)CN3C(=O)NC4(CCCC4)C3=O)n2)cc1OC | 0 | 0 | - | 0
SMILES | A3A deaminase | APOBEC3G inh | NALP1 yeast inh | PolyA inhibitor | others
C[C@H](NC(=O)c1ccccc1Cl)C(=O)NCc1cccs1 | 59 | 0 | 0 | 0 | A3A conf=0
O=C(CCN1C(=O)COc2ccccc21)NCCN1CCN(c2ccccc2F)CC1 | 0 | 0 | 32 | 0
CN(CC(=O)N1CCN(Cc2ccccc2)CC1)C(=O)Cc1ccc(Cl)c(Cl)c1 | 50 | 0 | - | - | A3A conf=34;UDG ctr A3A=0
CCN(CC)S(=O)(=O)c1cccc(NC(=O)CC2CCCC2)c1 | 0 | 0 | 0 | 0
COc1ccc(NC(=O)CSCC(=O)OCc2cccc(OC)c2OC)cc1 | 0 | 0 | - | 0
Cc1ccc(NC(=O)c2ccccc2CCc2ccccc2)c(C)c1 | 100 | 0 | 0 | 0 | A3A conf=0
Cc1oc(-c2ccccc2F)nc1CS(=O)(=O)CC(=O)NCCCN1CCc2ccccc2C1 | 0 | 0 | 0 | 0
COc1ccc(CNC(=O)C(=O)NCc2cccnc2)cc1 | 0 | 0 | 28 | 0
